Assay outcomes deposited in PubChem by National Center for Advancing Translational Sciences (NCATS).
TDP1 block = blocks human tyrosyl-DNA phosphodiesterase 1 | recombinant TDP1, AlphaScreen DNA substrate cleavage | Potency, µM (top dose mostly 130 µM), without a hit: at the top dose activity change, negative = inhibition, hits mostly inhibitors | 0.28% of 350,000 active; note: potency is the fitted concentration of half-maximal effect; % is set by controls: 0 for no effect and ±100 for the full control effect; nearly all actives have a fitted effect of over 40% in size
Target sequence (Q9NUW8 whole entry, looked up): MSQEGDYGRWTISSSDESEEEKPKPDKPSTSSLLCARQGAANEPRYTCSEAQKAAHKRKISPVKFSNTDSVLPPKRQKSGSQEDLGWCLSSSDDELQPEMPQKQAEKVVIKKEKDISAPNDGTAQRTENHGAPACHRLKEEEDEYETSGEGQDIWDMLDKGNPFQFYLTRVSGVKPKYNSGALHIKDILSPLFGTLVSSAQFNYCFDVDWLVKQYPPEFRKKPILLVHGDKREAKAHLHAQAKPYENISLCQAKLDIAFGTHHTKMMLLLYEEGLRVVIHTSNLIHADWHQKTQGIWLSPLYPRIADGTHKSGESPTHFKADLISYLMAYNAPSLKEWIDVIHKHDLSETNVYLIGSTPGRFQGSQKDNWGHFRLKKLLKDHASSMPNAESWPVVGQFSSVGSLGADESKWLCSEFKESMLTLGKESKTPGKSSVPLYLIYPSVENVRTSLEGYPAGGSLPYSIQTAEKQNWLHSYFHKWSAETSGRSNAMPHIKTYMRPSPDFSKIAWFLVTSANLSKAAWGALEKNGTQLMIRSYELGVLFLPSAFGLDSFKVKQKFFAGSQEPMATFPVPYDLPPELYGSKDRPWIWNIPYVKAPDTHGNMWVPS
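Recombinant E. coli-expressed Tdp1 (1 nM) preincubated with compound 15 min at RT, then 5'-biotin/3'-phosphotyrosine-FITC DNA substrate (15 nM) added for 5 min. AlphaScreen beads (10 ug/ml) added, 10 min RT; tyrosine-FITC cleavage read as signal loss.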
TGFb inhibitor = blocks TGF-b signaling; HepG2 CAGA-GFP TGF-b/SMAD3 reporter, GFP fluorescence, 18 h; TGF-beta stimulated, 500 pg/mL final; Potency, µM (titrated, usually from 46.1 µM), without a hit: at the top dose activity, negative = inhibition, usual class: inhibitors; 1.2% of 410,000 active; AID 588855; note: potency is the fitted concentration of half-maximal effect; % is set by controls: 0 for no effect and ±100 for the full control effect; nearly all actives have a fitted effect of over 65% in size
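Per well, imaged GFP fluorescence of HEPG2 CAGA-GFP cells gives the signal; cells get compound, then TGF-beta (500 pg/mL final), 18 h at 37 degrees C; %Activity versus -TGF-beta and +DMSO controls.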
TDP1 cell CPT = growth inhibition of DT40 Tdp1-/-;hTDP1 cells with camptothecin (screen for TDP1 inhibitors); chicken DT40 Tdp1-/-;hTDP1 cells + 20 nM CPT, ATP luminescence, 48 h; Potency, µM (highest dose often 46.2 µM), for inactives: at the top dose activity change, negative = growth inhibition, usual class: inhibitors; 12% of 420,000 active; AID 686979; note: potency is the fitted concentration of half-maximal effect; % is set by controls: 0 for no effect and ±100 for the full control effect; nearly all actives have a fitted effect of over 55% in size
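Chicken DT40 Tdp1-/- cells stably complemented with human TDP1 were seeded at 400 cells/well in medium containing 20 nM camptothecin, exposed to pin-transferred compounds, and grown at 37 °C for at least 48 hr. Viability was read as ATP luminescence.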
IL-1B inflam inh = inhibitors of inflammasome signaling (IL-1 beta secretion). activity change, % at 57.5 µM. 4.7% of 360,000 active. AID 743279. THP-1 LPS/ATP IL-1B secretion, AlphaLISA, 16 h; hits give low values; in the data active = activity change below about -50%; inconclusive = mostly about -30% to -49%; note: % is set by controls: 0 for no effect and ±100 for the full control effect
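Secreted IL-1B measured by AlphaLISA bead assay after 16 h compound exposure of THP-1 cells; compounds (final up to 57.5 uM) added 1 h before LPS (250 ng/mL) and ATP (1.25 mM) stimulation; lower signal means less secretion.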
DT40 TDP1 no CPT = qHTS for Inhibitors of human tyrosyl-DNA phosphodiesterase 1 (TDP1): qHTS in cells in absence of CPT; DT40 Tdp1-/- hTDP1 cells, no CPT, ATP luminescence, 48 h; Potency, µM (highest dose often 46.2 µM), without a hit: top-dose activity change, negative = growth inhibition, actives largely listed as inhibitors; 15% of 420,000 active; note: potency is the fitted concentration of half-maximal effect; % is set by controls: 0 for no effect and ±100 for the full control effect; nearly all actives have a fitted effect of over 55% in size
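Cells were dispensed at 400 per well, compounds added by pin tool, plates incubated ≥48 hr at 37 °C, then CellTiter-Glo added for 30 min at room temperature before luminescence reading. Line: DT40 Tdp1-/- complemented with hTDP1; camptothecin omitted.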
HepG2 viability = HepG2 cytotoxicity, counter-screen for TGF-b inhibitors | Potency, µM (top dose mostly 46.1 µM), inactives show top-dose activity change, negative = cytotoxicity, hits mostly cytotoxic | 0.76% of 410,000 active | HepG2 CAGA-GFP viability, ATP luminescence, 18 h | AID 588856; note: potency is the fitted concentration of half-maximal effect
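HepG2 CAGA-GFP cells (1000/well, DMEM with 1% FBS) received compound, then TGF-beta at 500 pg/mL final, and were incubated 18 hours at 37 degrees C. Viability was read by CellTiter-Glo luminescence. Media-only wells were set as complete cell-killing and DMSO as no toxicity.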
* marks the source's active call; other numbers are inactive results; ? = inconclusive; · = not tested or not shown; [ ] = another dose, or the depositor's remark. Only some compounds are listed: those with a hit (about 18% of all), similar ones and a draw of the others. Unless noted, calls come from the whole dose curve; as a rule, active = well fitted curve in the direction sought with a large enough effect; inconclusive = small, poorly fitted or top-dose-only effect, or another doubt; inactive = no such curve, though single readings can be large; an effect the other way counts as inactive or inconclusive.

SMILES	TDP1 block	TGFb inhibitor	TDP1 cell CPT	IL-1B inflam inh	DT40 TDP1 no CPT	HepG2 viability
CC(=O)c1ccc(S(=O)(=O)N2CCC3(CC2)CC(=O)c2ccccc2O3)cc1	4%	0%	-13%	6	?	-25%
CCCn1cc(S(=O)(=O)c2ccc(OC)cc2)c(=O)c2cc(F)c(N3CCCC(C)C3)cc21 (configuration not stated)	-1%	-22%	?	·	18µM*	-12%
CC(C)(C)n1nnnc1C(c1ccc(C(F)(F)F)cc1)N(Cc1ccccc1)Cc1ccco1 (configuration not stated)	0%	-7%	21µM*	-12	?	-13%
CCCc1nn2c(=O)cc(COC(=O)c3ccccc3NC(=O)C3CCCCC3)nc2s1	6%	-18%	?	·	?	-7%
Cc1ccc(NC(=O)COC(=O)c2ccc(-n3nc(C)cc3C)cc2)c(F)c1	0%	-25%	-6%	13	-17%	-29%
CCCCCn1cc2c(c1-c1ccc(Cl)cc1)c(=O)n(C)c(=O)n2C	9%	0%	16µM*	·	16µM*	-7%
COc1ccc(-c2oc(=O)c3cc(OC)c(OC)cc3c2C#C[C@]2(O)CC[C@H]3[C@@H]4CCc5cc(OC)ccc5[C@H]4CC[C@@]32C)cc1	0%	4%	?	7	16µM*	7%
COc1ccc(N2CCN(C(=O)c3ccc(-c4ccccc4)cc3)CC2)cc1	·	-12%	1%	11	-2%	16%
CC(Oc1ccc(F)cc1)C(=O)Nc1cc(-c2ccc(F)c(F)c2)no1 (configuration not stated)	-6%	·	?	·	-21%	-45%
COc1ccccc1CNC(=O)Nc1nc(C(N)C(C)C)cs1 (configuration not stated)	·	17%	?	-51*	?	-14%
CCOc1ccc(CCNC(=O)CCc2c(C)nc3c(c(C)nn3-c3ccccc3)c2C)cc1OCC	7%	?	15µM*	·	13µM*	-3%
[O-]/C(=C(\C(=S)Nc1cccc2ccccc12)[n+]1ccccc1)c1ccc(OC(F)F)cc1	3%	0%	?	18	21µM*	0%
O=C(Nc1nc2n(n1)C(c1ccc(F)cc1)C=C(c1ccccc1)N2)c1ccco1 (configuration not stated)	11%	-8%	16µM*	·	23µM*	-17%
CC(=O)c1sc(-c2ccc(Cl)cc2)nc1C	5%	3%	-1%	13	12%	-2%
O=C(/C=C/c1cccc(F)c1)N(c1ccccn1)C1CCCCC1	5%	2%	13µM*	6	?	-2%
CCCN(C(=O)/C=C/c1ccc(S(=O)(=O)N(CC)CC)cc1)C1CCS(=O)(=O)C1 (configuration not stated)	0%	-2%	-24%	3	-9%	0%
CSc1ccccc1-c1cnc(NC(C)=O)cn1	·	1%	2.6µM*	-26	-47%	-6%
O=C(CNC(=O)c1cccc([N+](=O)[O-])c1)OCCCC(=O)c1ccc(F)cc1	1%	-18%	-20%	15	-20%	-20%
Cc1ccc(-n2ncc(C(=O)Nc3ccc(C)c(F)c3)c2C2CCN(C(=O)OC(C)(C)C)CC2)cc1C	-1%	-20%	?	·	?	-2%
CO/N=C/C=C1/N(C)c2ccccc2C1(C)C	5%	-1%	?	-19	-6%	-2%
COC(=O)c1cc(Sc2c(Cl)cccc2Cl)ccn1	5%	-16%	-25%	32	2.3µM*	-23%
Cn1ccnc1CC(O)(c1ccccc1)c1ccccc1	·	3%	-20%	-3	-19%	-3%
Oc1ccc(-c2cn3ccccc3n2)cc1	0%	13%	-16%	-14	?	-37%
Oc1ccc(Nc2nc3ccccc3nc2Nc2ccc(O)cc2)cc1	-2%	11µM*	1.6µM*	-4	2.3µM*	-50%
Cc1nc2sccn2c1-c1csc(NCc2ccccc2)n1	11%	?	16µM*	-73*	13µM*	-27%
SMILES	TDP1 block	TGFb inhibitor	TDP1 cell CPT	IL-1B inflam inh	DT40 TDP1 no CPT	HepG2 viability
COC(=O)Cc1[nH]n(-c2nc3ccccc3s2)c(=O)c1C(C)=O	·	-11%	-18%	-11	10µM*	-92%
O=C(CN1CCCN(S(=O)(=O)c2ccc(Br)cc2)CC1)Nc1cccc(C(F)(F)F)c1	11%	7.9µM*	21µM*	·	12µM*	-50%
COc1ccc(-c2[nH]ncc2CN2CCCC(C(=O)c3ccc(OC)cc3OC)C2)cc1 (configuration not stated)	5%	-3%	-52%	?	?	0%
O=C(O)CSc1nc2c(c(=O)[nH]1)CCCC2	3%	1%	-4%	29	-1%	5%
O=C(Nc1ccccc1N1CCCC1)c1ccc(Br)o1	0%	-13%	?	4	?	-8%
COc1ccc(OC)c(CNS(=O)(=O)c2ccc(-c3coc(C)n3)cc2)c1	7%	-1%	?	·	21µM*	-16%
C/C(=N\NC(=O)c1ccccn1)c1ccc(C(=O)O)s1	0%	·	·	·	·	·
COC(=O)c1c(NC(=O)CN2CCC(C(N)=O)CC2)c2c(C)cccc2n1C	5%	-13%	-11%	17	-18%	-17%
COC(=O)c1c(N)n(-c2ccc(OC)c(Cl)c2)c2nc3ccccc3nc12	·	2%	?	·	-27%	-20%
COc1ccc(C)cc1NCc1ccc([N+](=O)[O-])cc1	·	-13%	0%	6	-24%	-2%
CC(C)(C)OC(=O)NCCCC[C@H](NC(=O)c1nc[nH]c1C(=O)N1CCN(c2ccccc2)CC1)C(=O)OC(C)(C)C	7%	?	?	-55*	18µM*	-12%
